DT40 TDP1 CPT – DT40-hTDP1 cell growth loss with CPT | chicken DT40 Tdp1-/-;hTDP1 cells + 20 nM CPT, ATP luminescence, 48 h | Potency, µM (doses to about 46.2 µM), most hits filed as inhibitors | 420,000 compounds, 12% hits; further: nearly all actives have a fitted effect of over 55% in size
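Chicken DT40 Tdp1-/- cells complemented with human TDP1, 400 cells/well, exposed to compounds plus 20 nM camptothecin for at least 48 h at 37 C; viability read as ATP content by CellTiter-Glo luminescence.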
TGFb SMAD3 inh – inhibitors of TGF-b signaling; HepG2 CAGA-GFP TGF-b/SMAD3 reporter, GFP fluorescence, 18 h; TGF-beta stimulated, 500 pg/mL final; Potency, µM (series often up to 46.1 µM), usual class: inhibitors; 410,000 compounds, 1.2% hits; AID 588855; further: nearly all actives have a fitted effect of over 65% in size
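HEPG2 CAGA-GFP reporter cells (1000/well, DMEM with 1% FBS) received compounds, then recombinant TGF-beta at 500 pg/mL final for 18 hours at 37 degrees C. Per-cell GFP summed per well was normalised to unstimulated and stimulated DMSO controls before curve fitting.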
DT40 TDP1 no CPT – qHTS for Inhibitors of human tyrosyl-DNA phosphodiesterase 1 (TDP1): qHTS in cells in absence of CPT; DT40 Tdp1-/- hTDP1 cells, no CPT, ATP luminescence, 48 h; Potency, µM (highest dose often 46.2 µM), most hits filed as inhibitors; 420,000 compounds, 15% hits; AID 686978, 2013; further: nearly all actives have a fitted effect of over 55% in size
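Camptothecin absent (DMSO only). Human TDP1-complemented DT40 knockout cells, 400 cells/well, 37 °C for minimum 48 hr; ATP measured via CellTiter-Glo, 30 min dark incubation, luminescence.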
S-ASM inh – human S-ASM enzyme inhibition; AID 504937; P17405; placental ASM, HMU-PC fluorogenic substrate, 60 min; 340,000 compounds, 0.006% hits; Potency, µM (top dose mostly 57.5 µM), most hits filed as inhibitors
Target sequence (P17405 47-631 limits assumed): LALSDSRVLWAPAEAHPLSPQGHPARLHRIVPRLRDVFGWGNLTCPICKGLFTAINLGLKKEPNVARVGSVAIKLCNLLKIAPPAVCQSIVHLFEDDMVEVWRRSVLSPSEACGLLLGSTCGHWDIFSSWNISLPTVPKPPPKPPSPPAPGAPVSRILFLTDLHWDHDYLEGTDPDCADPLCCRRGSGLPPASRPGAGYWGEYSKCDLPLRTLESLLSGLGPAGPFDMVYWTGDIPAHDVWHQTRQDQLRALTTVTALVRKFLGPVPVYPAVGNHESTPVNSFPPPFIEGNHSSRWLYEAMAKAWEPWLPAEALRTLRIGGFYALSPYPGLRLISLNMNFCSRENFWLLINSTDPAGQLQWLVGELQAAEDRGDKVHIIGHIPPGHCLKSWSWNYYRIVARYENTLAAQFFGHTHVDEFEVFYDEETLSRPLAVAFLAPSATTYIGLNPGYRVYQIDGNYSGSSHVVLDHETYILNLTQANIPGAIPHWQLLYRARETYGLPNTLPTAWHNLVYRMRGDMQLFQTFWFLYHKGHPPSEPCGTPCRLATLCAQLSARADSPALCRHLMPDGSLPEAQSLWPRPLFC
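HMU-PC0 cleavage (9 uM final) by human placental ASM, 60 min at 37 °C following 10 min compound exposure at RT; stopped at pH 10, fluorescence Ex 386/Em 447 nm.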
IL-1B inflam inh – inflammasome signaling inhibition, IL-1 beta readout; THP-1 LPS/ATP IL-1B secretion, AlphaLISA, 16 h; stronger effect = lower value; activity change, % at 57.5 µM; 360,000 compounds, 4.7% hits; in the data active means activity change below about -50%; inconclusive means mostly about -30% to -49%
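THP-1 cells pretreated 1 hr with compounds (up to 57.5 uM final), then stimulated with LPS (250 ng/mL final) plus ATP (1.25 mM final); secreted IL-1B measured by AlphaLISA after 16 hr, decreased signal indicating inhibition.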
HepG2 viability – HepG2 cytotoxicity, counter-screen for TGF-b inhibitors; HepG2 CAGA-GFP viability, ATP luminescence, 18 h; Potency, µM (highest dose often 46.1 µM), most hits filed as cytotoxic; 410,000 compounds, 0.76% hits; AID 588856
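HepG2 CAGA-GFP cells (1000/well, DMEM with 1% FBS) received compound, then TGF-beta at 500 pg/mL final, and were incubated 18 hours at 37 degrees C. Viability was read by CellTiter-Glo luminescence. Media-only wells were set as complete cell-killing and DMSO as no toxicity.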
Each line names hits and unclear results; the compound was inactive in the other large screens. Most compounds without a hit are left out; they make up all but 19% or so of the library. Unless noted, the call rests on the fitted dose curve; in most records, active means well fitted curve in the direction sought with a large enough effect; inconclusive means small, poorly fitted or top-dose-only effect, or another doubt; inactive means no such curve, though single readings can be large; an effect the other way counts as inactive or inconclusive.

Cc1cc(C)c(NC(=O)CSc2ccc(-c3cccnc3)nn2)c(C)c1	none
Cc1ccccc1C(=O)NNC(=O)CCCCC(=O)NNC(=O)c1ccccc1C	none
CC(C)N(Cc1ccccc1)C(=O)C1CCN(c2ncnc3c2nc2n3CCCCC2)CC1	DT40 TDP1 CPT inconclusive, DT40 TDP1 no CPT 18µM
CSc1ccc(CNC(=O)C2CCCN(S(=O)(=O)N(C)c3ccc(F)cc3)C2)cc1 (stereo not given)	DT40 TDP1 CPT 23µM, TGFb SMAD3 inh 4.5µM, DT40 TDP1 no CPT 21µM (no result: S-ASM inh, IL-1B inflam inh)
COc1ccc(N=c2scc(-c3ccc(OC)cc3)n2CCO)cc1	DT40 TDP1 CPT 21µM, DT40 TDP1 no CPT 9.2µM, IL-1B inflam inh inconclusive
CCn1c2ccccc2c2cc(CN3CCN(C(=O)c4ccco4)CC3)ccc21	DT40 TDP1 CPT inconclusive, DT40 TDP1 no CPT 23µM
CCn1c(=O)cc(SCC(=O)N2CCN(c3ccccc3OC)CC2)c2ccccc21	DT40 TDP1 CPT 18µM, DT40 TDP1 no CPT inconclusive
O=C(Nc1cccc2ncccc12)C(c1ccccc1)c1ccccc1	DT40 TDP1 CPT inconclusive, DT40 TDP1 no CPT inconclusive
COc1ccc(-c2cccc(C3CC=CC4C3C(=O)N(Cc3ccccc3)C4c3ccc4ccccc4c3)c2)cc1 (stereo not given)	DT40 TDP1 CPT 18.4µM, DT40 TDP1 no CPT 14.6µM
c1ccc(-c2cn3nc(-c4ccccc4)c(-c4ccccc4)nc3n2)cc1	DT40 TDP1 CPT inconclusive, DT40 TDP1 no CPT inconclusive, IL-1B inflam inh -55
Cc1ccn(CCC(=O)NC2CCCc3c2cnn3-c2cccc(C)c2C)n1 (stereo not given)	DT40 TDP1 CPT inconclusive
Cn1cccc1/C=C1\SC(=Nc2ccc(O)cc2)NC1=O	DT40 TDP1 CPT 0.041µM, TGFb SMAD3 inh inconclusive, DT40 TDP1 no CPT 0.023µM
COC(=O)C1=CN(c2ccc(OC)cc2OC)C(N)=C(C#N)C1c1ccc(OC)cc1 (stereo not given)	DT40 TDP1 CPT inconclusive, DT40 TDP1 no CPT 20.6µM (no result: TGFb SMAD3 inh, S-ASM inh, HepG2 viability)
O=C(CNC(=O)c1ccccc1)Sc1ccccc1	DT40 TDP1 CPT inconclusive, DT40 TDP1 no CPT 18.4µM
Cc1ccc(NC(=O)CN2C(=O)CCc3cc(S(=O)(=O)N4CCCCC4)ccc32)cc1N(C)C	DT40 TDP1 CPT inconclusive, DT40 TDP1 no CPT inconclusive (no result: S-ASM inh, IL-1B inflam inh)
COCCn1c(=O)c(-c2cc(F)cc(F)c2)nc2cnc(Oc3ccc(OC)cc3)nc21	DT40 TDP1 no CPT inconclusive (no result: TGFb SMAD3 inh, S-ASM inh, IL-1B inflam inh, HepG2 viability)
COc1cc(NC(=O)C2=C(N3CCOCC3)/C(=C\c3ccc(Cl)cc3Cl)CC2)cc(OC)c1OC	DT40 TDP1 CPT 13µM, DT40 TDP1 no CPT 16.4µM
O=C(CN(Cc1ccccc1Cl)C(=O)c1csnn1)NCc1ccccc1	none
CN(C)CCCN(C(=O)c1ccc2c(c1)OCCO2)c1nc2ccccc2s1	DT40 TDP1 CPT inconclusive, DT40 TDP1 no CPT 16µM (no result: S-ASM inh, IL-1B inflam inh)
CCN(CC(=O)NCc1ccc(F)cc1)C(=O)c1cccnc1SC	none
Cc1nn(S(=O)(=O)c2ccc(C(C)C)cc2)c(C)c1S(=O)(=O)N1CCCCCC1	none (no result: S-ASM inh, IL-1B inflam inh)
CC(=O)Nc1cc(C(F)(F)F)ccc1OCCOc1ccccc1	DT40 TDP1 CPT inconclusive, DT40 TDP1 no CPT 16µM
CN(C)c1ncc2nc(-c3cccs3)c(=O)n(-c3ccccc3)c2n1	none (no result: TGFb SMAD3 inh, S-ASM inh, IL-1B inflam inh, HepG2 viability)
Cc1ccc(CC(=O)Nc2ccc3c(c2)N(C)C(=O)c2ccccc2S3)cc1	DT40 TDP1 CPT inconclusive, DT40 TDP1 no CPT inconclusive (no result: S-ASM inh, IL-1B inflam inh)
COc1ccc(N2CCN(C(=S)Nc3ccc(C)cc3C)CC2)cc1	IL-1B inflam inh inconclusive, HepG2 viability 6.3µM
CC(C)CC(CO)N1CCN(C(=O)c2cccc(C(F)(F)F)c2)CCC1=O (stereo not given)	none
CCOC(=O)CC1COCCN1C(=O)c1cc(COc2ccccc2SC)on1 (stereo not given)	DT40 TDP1 no CPT inconclusive (no result: S-ASM inh)
COC(=O)c1ccccc1NC(=O)C1CCN(c2ncnc3c2nc2n3CCCCC2)CC1	DT40 TDP1 CPT 21µM, DT40 TDP1 no CPT 16µM

Bioassay records: PubChem BioAssay, National Center for Advancing Translational Sciences (NCATS)
